# Experimental data from the supplement of paper PMC7724964.
# T1: IRS1 157-267 IRS (domain begin residue: 157, domain end residue: 267), P35568
# T1 chain: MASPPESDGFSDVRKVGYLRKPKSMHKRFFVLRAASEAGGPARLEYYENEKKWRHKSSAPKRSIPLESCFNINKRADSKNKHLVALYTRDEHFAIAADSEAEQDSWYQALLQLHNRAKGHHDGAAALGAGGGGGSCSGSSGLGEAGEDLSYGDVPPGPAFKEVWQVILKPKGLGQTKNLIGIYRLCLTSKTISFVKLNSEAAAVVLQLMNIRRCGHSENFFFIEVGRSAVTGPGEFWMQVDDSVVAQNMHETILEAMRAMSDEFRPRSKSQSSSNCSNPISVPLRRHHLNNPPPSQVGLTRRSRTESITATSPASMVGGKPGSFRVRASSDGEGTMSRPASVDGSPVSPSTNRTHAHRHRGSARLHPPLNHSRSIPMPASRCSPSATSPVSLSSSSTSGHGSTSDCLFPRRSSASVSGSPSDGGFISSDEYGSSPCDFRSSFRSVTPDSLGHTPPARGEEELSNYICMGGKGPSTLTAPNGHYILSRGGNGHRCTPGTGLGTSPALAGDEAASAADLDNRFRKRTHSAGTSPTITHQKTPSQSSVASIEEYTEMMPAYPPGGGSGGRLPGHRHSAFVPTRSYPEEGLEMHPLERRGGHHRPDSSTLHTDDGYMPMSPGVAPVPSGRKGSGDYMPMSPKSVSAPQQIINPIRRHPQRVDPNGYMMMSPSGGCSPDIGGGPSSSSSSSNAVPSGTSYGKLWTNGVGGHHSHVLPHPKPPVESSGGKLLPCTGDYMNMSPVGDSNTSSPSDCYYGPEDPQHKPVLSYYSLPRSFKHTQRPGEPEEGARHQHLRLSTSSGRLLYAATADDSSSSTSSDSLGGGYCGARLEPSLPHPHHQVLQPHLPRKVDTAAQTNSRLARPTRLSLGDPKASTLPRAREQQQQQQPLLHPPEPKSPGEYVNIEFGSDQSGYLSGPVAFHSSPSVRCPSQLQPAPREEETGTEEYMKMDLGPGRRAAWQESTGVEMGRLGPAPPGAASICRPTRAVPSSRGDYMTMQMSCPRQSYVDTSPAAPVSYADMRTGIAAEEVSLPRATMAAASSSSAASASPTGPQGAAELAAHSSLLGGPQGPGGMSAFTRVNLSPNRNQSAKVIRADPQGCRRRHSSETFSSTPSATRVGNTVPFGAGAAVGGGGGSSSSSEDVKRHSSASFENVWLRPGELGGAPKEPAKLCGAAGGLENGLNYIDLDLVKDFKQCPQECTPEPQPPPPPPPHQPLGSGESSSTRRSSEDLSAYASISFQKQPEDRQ
# T2: LBR 1-67 LBR_tudor (domain begin residue: 1, domain end residue: 67), Q14739
# T2 chain: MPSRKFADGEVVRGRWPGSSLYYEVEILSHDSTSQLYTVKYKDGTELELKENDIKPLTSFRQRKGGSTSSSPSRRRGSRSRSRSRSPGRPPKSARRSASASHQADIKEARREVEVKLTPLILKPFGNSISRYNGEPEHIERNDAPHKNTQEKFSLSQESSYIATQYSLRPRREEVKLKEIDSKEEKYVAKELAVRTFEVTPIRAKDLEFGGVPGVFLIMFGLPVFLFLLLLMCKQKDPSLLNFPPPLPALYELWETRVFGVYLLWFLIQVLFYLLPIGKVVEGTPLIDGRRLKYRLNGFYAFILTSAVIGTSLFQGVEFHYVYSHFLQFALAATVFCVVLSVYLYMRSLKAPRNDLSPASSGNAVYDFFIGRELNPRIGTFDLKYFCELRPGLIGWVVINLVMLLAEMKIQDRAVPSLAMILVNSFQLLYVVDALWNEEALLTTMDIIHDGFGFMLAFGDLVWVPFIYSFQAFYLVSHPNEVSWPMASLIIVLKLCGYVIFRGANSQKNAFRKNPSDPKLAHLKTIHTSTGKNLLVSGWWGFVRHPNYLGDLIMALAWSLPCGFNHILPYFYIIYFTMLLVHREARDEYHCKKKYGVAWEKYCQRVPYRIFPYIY
# T3: LRP5 340-601 Ldl_recept_b (domain begin residue: 340, domain end residue: 601), O75197
# T3 chain: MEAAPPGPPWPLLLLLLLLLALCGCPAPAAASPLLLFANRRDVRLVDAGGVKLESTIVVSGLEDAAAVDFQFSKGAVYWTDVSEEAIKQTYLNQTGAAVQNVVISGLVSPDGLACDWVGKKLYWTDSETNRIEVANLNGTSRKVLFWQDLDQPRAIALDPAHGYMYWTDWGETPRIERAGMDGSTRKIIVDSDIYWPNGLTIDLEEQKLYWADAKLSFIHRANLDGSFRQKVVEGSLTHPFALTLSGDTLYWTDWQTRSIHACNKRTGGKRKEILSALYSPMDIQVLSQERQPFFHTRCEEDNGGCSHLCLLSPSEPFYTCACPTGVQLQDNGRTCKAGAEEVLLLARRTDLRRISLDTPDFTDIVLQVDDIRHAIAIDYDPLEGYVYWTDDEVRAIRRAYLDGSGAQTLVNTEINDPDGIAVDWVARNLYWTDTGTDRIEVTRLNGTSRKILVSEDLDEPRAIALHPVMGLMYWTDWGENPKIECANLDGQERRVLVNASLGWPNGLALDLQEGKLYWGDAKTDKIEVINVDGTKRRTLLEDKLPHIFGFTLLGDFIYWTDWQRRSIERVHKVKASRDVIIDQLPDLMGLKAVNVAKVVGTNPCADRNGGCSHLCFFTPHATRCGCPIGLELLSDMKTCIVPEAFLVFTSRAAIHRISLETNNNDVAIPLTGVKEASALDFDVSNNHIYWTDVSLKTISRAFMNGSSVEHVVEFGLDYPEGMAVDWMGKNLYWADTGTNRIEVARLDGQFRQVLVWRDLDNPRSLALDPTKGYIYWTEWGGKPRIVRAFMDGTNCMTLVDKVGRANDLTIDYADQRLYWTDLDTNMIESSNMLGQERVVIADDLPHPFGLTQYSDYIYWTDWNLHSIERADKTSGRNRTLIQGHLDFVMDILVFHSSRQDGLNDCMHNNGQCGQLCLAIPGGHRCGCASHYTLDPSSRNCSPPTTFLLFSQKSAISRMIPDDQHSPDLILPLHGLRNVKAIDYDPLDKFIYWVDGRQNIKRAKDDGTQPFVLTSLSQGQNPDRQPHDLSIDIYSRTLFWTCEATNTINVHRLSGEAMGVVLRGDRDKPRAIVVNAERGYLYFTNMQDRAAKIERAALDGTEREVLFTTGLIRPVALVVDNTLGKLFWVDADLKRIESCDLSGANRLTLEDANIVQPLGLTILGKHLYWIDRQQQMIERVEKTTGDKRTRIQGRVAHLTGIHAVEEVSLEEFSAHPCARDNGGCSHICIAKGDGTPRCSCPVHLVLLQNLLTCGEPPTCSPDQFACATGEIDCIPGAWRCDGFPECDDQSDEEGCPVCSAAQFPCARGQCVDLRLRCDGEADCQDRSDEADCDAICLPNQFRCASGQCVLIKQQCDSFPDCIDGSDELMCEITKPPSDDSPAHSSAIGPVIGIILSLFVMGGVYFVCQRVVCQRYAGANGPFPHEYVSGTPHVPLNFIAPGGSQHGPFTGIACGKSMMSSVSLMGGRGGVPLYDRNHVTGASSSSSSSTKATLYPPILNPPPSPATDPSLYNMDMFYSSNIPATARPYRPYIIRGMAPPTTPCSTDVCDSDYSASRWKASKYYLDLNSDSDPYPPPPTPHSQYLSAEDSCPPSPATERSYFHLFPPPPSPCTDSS
# T4: ZGPAT 120-268 zf-CCCH+TUDOR (domain begin residue: 120, domain end residue: 268), Q8N5A5
# T4 chain: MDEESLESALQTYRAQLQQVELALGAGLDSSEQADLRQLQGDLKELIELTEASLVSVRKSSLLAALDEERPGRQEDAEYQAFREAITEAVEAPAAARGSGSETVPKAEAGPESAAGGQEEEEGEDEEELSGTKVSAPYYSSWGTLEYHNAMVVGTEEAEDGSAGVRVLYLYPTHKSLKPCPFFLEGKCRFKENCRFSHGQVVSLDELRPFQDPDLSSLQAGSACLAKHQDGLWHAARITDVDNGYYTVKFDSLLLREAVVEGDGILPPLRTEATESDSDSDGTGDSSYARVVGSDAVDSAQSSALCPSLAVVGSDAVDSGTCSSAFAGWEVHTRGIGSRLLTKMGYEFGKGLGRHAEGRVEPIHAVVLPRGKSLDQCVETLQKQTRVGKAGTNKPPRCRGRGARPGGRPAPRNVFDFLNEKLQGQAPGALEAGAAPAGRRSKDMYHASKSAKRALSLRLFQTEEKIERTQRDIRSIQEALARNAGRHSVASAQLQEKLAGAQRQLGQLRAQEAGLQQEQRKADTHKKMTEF
# Biological target: T1, IRS1 157-267 IRS (domain begin residue: …
# Assay: phage ELISA signal ratio (GST-PRM binding over GST background); higher = stronger binding of peptide-phage to the PRM
# In short: (§1)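 Human peptide recognition domains were expressed in 96-well plates as fusions to the C-terminus of glutathione S-transferase (GST) and selected against an M13 phage library displaying randomized hexadecapeptides, cysteine-free and glycine-flanked, on the gene-8 major coat protein. Five selection rounds were run, and approximately 48 individual clones from rounds 4 and 5 were tested by phage ELISA. Each value is the ELISA signal on the GST-domain fusion divided by the signal on GST alone. Positive clones were sequenced.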
row,Binder,phage ELISA signal ratio
1,IWTWEYNPHYEIIHDM,18.6
2,DLVDWMSATWNENPWY,20.7

# Biological target: KDM6A 1-520 TPR_8 (domain begin residue: 1, domain end residue: 520), O15550
# Assay: as above
# In short: as §1
# Sequence of KDM6A 1-520 TPR_8 (domain begin residue: 1, domain end residue: 520), O15550 (O15550 whole entry): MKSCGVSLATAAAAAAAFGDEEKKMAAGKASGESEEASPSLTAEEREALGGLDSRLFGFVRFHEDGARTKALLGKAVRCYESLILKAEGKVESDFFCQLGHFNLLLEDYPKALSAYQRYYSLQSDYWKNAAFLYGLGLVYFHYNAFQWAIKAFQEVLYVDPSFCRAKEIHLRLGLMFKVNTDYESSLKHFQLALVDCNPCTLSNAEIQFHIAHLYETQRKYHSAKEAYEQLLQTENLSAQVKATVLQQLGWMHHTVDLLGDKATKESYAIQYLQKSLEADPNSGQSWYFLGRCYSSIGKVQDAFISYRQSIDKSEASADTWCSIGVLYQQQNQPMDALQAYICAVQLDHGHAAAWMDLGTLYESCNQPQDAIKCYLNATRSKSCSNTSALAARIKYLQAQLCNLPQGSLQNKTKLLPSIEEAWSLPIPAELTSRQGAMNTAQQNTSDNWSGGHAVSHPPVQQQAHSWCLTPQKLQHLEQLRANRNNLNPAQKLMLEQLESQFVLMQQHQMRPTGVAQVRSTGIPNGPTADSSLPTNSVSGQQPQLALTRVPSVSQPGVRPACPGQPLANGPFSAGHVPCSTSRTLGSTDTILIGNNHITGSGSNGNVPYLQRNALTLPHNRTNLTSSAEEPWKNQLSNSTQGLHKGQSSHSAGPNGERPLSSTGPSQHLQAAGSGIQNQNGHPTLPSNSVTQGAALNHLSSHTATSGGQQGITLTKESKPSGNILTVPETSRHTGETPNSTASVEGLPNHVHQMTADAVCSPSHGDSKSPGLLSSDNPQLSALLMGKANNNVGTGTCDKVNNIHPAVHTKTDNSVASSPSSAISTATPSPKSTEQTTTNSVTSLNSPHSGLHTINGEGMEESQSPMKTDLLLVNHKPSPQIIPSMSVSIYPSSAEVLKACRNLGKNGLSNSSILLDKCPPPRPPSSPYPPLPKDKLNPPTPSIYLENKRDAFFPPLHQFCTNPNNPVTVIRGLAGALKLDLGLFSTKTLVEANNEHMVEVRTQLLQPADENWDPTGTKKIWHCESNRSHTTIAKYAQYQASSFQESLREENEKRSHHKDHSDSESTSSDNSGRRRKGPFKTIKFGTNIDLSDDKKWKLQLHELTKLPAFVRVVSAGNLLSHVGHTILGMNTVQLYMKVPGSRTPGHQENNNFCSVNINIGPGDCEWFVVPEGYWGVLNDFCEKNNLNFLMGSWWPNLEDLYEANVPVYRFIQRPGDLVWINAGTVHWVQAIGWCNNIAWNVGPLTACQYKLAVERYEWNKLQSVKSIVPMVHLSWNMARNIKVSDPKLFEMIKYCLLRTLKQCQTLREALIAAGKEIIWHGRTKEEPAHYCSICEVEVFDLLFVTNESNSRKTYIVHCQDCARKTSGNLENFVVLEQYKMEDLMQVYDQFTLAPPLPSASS
row,Binder,phage ELISA signal ratio
1,YMEMVWDTIQIQPPQD,6.38
2,NYIEHMYDSMMYGSMT,8.78
3,WSWPDLDVVQDMIVAE,5.09
4,HYMEMLYEQLAISQAI,5.05
5,DNAMVIWHSTTELYQH,3.82
6,MDMIWDQILPDQFLSK,6.37

# Biological target: KPNB1 1-876 IBN_N+Arm (domain begin residue: 1, domain end residue: 876), Q14974
# Assay: as above
# In short: as §1
# Sequence of KPNB1 1-876 IBN_N+Arm (domain begin residue: 1, domain end residue: 876), Q14974 (Q14974 whole entry): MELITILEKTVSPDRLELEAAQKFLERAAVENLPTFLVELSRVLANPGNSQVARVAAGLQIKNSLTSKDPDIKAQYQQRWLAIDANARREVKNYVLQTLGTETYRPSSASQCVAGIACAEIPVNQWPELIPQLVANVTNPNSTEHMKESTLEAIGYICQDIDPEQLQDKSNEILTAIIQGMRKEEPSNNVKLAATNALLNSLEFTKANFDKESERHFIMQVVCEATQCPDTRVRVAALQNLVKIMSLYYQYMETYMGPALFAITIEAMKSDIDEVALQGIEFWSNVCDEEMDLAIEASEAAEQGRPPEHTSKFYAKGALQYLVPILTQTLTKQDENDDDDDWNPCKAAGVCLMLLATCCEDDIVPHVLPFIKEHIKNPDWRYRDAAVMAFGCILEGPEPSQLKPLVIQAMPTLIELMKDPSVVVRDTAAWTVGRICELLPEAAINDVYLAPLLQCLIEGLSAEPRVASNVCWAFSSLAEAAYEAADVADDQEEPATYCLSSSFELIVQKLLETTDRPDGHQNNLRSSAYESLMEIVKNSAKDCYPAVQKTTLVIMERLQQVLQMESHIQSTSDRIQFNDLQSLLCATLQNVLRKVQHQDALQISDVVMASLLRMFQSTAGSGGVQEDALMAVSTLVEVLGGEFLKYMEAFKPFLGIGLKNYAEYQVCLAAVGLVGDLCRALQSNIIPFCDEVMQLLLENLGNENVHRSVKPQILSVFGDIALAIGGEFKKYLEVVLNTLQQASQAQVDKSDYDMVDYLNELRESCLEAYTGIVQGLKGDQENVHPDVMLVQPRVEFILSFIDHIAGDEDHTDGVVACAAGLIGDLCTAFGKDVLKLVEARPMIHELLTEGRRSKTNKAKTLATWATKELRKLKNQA
row,Binder,phage ELISA signal ratio
1,WISFPFSDWQGDLFTF,10.3
2,WQMWTPLGDLDQIYTF,16.1
3,LDWVSMFEDNSSQFSV,17.2
4,PWPQEYTTDLTSVFWF,19.7
5,PHEFQWALWPSGVFVF,14
6,PSEWENYMSVGDIFIF,16.9

# Biological target: T2, LBR 1-67 LBR_tudor (domain begin …
# Assay: as above
# In short: as §1
row,Binder,phage ELISA signal ratio
1,YGWETIWDTFPVDMPA,3.69
2,PYDNYRVVQIPWLFSD,3.18
3,YNFIESMYTMEPMPMH,3.33
4,DDVTWMWPPGGYFVNM,4.54

# Biological target: HSPA9 438-651 HSP70 (domain begin residue: 438, domain end residue: 651), P38646
# Assay: as above
# In short: as §1
# Sequence of HSPA9 438-651 HSP70 (domain begin residue: 438, domain end residue: 651), P38646 (P38646 whole entry): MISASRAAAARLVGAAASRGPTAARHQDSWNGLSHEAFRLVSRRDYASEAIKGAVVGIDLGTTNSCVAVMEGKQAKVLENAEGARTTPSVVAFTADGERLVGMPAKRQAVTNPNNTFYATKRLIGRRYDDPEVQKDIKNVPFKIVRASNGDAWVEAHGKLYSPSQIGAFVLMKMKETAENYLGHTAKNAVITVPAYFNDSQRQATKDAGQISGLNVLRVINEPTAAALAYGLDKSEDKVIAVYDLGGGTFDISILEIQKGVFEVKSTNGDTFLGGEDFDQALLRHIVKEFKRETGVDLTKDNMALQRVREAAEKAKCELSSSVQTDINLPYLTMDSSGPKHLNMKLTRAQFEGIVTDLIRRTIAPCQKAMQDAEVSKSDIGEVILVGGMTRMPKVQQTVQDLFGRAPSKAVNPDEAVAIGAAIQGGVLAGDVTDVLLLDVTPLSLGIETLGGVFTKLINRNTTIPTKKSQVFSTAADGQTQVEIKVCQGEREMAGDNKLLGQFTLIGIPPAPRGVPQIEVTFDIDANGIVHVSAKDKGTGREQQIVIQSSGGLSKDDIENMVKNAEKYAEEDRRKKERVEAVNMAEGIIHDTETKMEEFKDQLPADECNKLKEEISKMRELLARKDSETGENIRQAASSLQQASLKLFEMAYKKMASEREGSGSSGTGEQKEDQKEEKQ
row,Binder,phage ELISA signal ratio
1,TFSMHRDEFQMLLNMM,23.3
2,PTLLLWQQIDQVMMKK,20.8
3,VITMDQSQWDDVMFWL,27.3
4,DLQQWIIDFYIHSMET,20.6
5,YFTMDHDAWHYFQLYA,20.2

# Biological target: KMT2C 995-1055 PHD (domain begin residue: 995, domain end residue: 1055)
# Assay: as above
# In short: as §1
row,Binder,phage ELISA signal ratio
1,VKTPVEDWKYLTFYYI,6.07

# Biological target: T3, LRP5 340-601 Ldl_recept_b (domain begin …
# Assay: as above
# In short: as §1
row,Binder,phage ELISA signal ratio
1,EWSSNEWWDAYSAMTV,7.31

# Biological target: SETD1A 2-220 RRM_1 (domain begin residue: 2, domain end residue: 220), O15047
# Assay: as above
# In short: as §1
row,Binder,phage ELISA signal ratio
1,YNFIESMYTMEPMPMH,4.24

# Biological target: T4, ZGPAT 120-268 zf-CCCH+TUDOR (domain …
# Assay: as above
# In short: as §1
row,Binder,phage ELISA signal ratio
1,YNFIESMYTMEPMPMH,3.65

# Biological target: KARS 71-214 tRNA_anti-codon (domain begin residue: 71, domain end residue: 214), Q15046
# Assay: as above
# In short: as §1
# Sequence of KARS 71-214 tRNA_anti-codon (domain begin residue: 71, domain end residue: 214), Q15046 (Q15046 whole entry, looked up, tested part not stated): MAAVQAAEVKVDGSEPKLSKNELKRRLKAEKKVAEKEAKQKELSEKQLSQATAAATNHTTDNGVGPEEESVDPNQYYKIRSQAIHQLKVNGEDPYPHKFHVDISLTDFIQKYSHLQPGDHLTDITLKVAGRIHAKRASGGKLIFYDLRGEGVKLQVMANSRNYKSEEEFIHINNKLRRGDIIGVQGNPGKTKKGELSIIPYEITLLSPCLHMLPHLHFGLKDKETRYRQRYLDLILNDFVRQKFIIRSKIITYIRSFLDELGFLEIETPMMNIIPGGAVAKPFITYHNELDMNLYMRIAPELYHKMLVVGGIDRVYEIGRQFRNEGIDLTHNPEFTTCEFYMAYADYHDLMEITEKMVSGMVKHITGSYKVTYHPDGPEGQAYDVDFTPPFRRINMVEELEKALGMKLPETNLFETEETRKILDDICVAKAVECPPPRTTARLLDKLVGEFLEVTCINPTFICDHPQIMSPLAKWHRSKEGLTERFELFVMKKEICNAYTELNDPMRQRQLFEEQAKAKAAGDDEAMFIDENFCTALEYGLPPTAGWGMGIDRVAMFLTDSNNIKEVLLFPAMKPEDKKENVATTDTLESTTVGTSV
row,Binder,phage ELISA signal ratio
1,ETWADYFNVPISWIHE,18.1

# Biological target: MAD2L1 2-205 HORMA (domain begin residue: 2, domain end residue: 205), Q13257
# Assay: as above
# In short: as §1
# Sequence of MAD2L1 2-205 HORMA (domain begin residue: 2, domain end residue: 205), Q13257 (Q13257 whole entry): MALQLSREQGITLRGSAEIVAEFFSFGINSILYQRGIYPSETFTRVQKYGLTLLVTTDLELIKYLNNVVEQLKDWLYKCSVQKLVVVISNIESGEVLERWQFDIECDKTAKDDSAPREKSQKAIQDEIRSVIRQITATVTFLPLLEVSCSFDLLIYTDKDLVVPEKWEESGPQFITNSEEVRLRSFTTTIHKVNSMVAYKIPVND
row,Binder,phage ELISA signal ratio
1,WYIIRGPMWHEPHVIE,8.9

# Biological target: KMT2C 1055-1137 PHD (domain begin residue: 1055, domain end residue: 1137)
# Assay: as above
# In short: as §1
row,Binder,phage ELISA signal ratio
1,FETLEVIPGLGEFFKQ,6.9
